Assay results reported in the supplement of paper PMC13380429.
Unmarked numbers belong to inactive results.

Tested on: Vero E6 infected with SARS-CoV-2
Test: SARS-CoV-2 infection rate relative to infected DMSO; higher = more infection, active = 60 or less
Conditions: 24 h

Structure (SMILES)	SARS-CoV-2 infection rate
CN(C)Cc1cccc(N=C(c2ccccc2)c2c(O)[nH]c3cc(C(=O)N(C)C)ccc23)c1 (10 µM)	112%
C/C=C/c1cc(OC)c(OC)cc1OC [alpha-asarone] (10 µM)	98.5%
CC(C)/N=c1\cc2n(-c3ccc(Cl)cc3)c3ccccc3nc-2cc1Nc1ccc(Cl)cc1 [clofazimine] (10 µM)	64%
C#CCN(C)Cc1ccccc1 [pargyline] (10 µM)	108%
CC(C)C[C@@H]1NC(=O)[C@@H](C(C)C)NC(=O)[C@@H]2CCCN2C(=O)[C@@H](CC(=O)O)NC(=O)[C@@H](Cc2c[nH]c3ccccc23)NC1=O (10 µM)	103%
FC(F)(F)C(F)(F)C(F)(F)N(C(F)(F)C(F)(F)C(F)(F)F)C(F)(F)C(F)(F)C(F)(F)F [perfluamine] (10 µM)	92.5%
Cc1ccc(F)cc1C(=O)Nc1ccc(C(=O)N2Cc3cccn3Cc3ccccc32)c(Cl)c1 [lixivaptan] (10 µM)	111%
NCCNCCNCCN [trientine] (10 µM)	106%
NC(N)=Nc1nc(CSCC/C(N)=N/S(N)(=O)=O)cs1 [Famotidine] (10 µM)	106%
Cc1cc(C)c2c(N)c(C(=O)NCc3ccc(Cl)cc3)sc2n1 (10 µM)	99%
OC(c1ccc(-c2ccc(CN3CCN(Cc4ccncc4)CC3)cc2)c(F)c1)(C(F)(F)F)C(F)(F)F (10 µM)	104%
C[C@@H]1COCCN1c1cc(C2([S@](C)(=N)=O)CC2)nc(-c2ccnc3[nH]ccc23)n1 (0.833333 µM)	90%
CC(=O)NCCc1c(Cc2ccccc2)[nH]c2ccccc12 [luzindole] (10 µM)	99%
CC(C)(C)Sc1c(CC(C)(C)C(=O)O)n(Cc2ccc(Cl)cc2)c2ccc(OCc3ccc4ccccc4n3)cc12 [quiflapon] (10 µM)	106%
OCc1c[nH]c2ccccc12 [indole-3-carbinol] (10 µM)	94.5%
CN(C)C(=O)c1ccc(S(=O)(=O)c2ccc(NC(=O)[C@@](C)(O)C(F)(F)F)c(Cl)c2)cc1 (10 µM)	104%
CCN(C(=O)c1c(O)c2c(Cl)cccc2n(C)c1=O)c1ccccc1 [laquinimod] (10 µM)	99%
CC(C)OC(=O)[C@H](C)N[P@](=O)(CO[C@H](C)Cn1cnc2c(N)ncnc21)Oc1ccccc1 [tenofovir-alafenamide] (10 µM)	106%
C[N+]12CCCCC1CCC(=C(c1cccs1)c1cccs1)C2 (stereo not given) [tiquizium] (10 µM)	93.5%
COC(=O)C[C@](O)(CCCC(C)(C)O)C(=O)O[C@@H]1C(OC)=C[C@]23CCCN2CCc2cc4c(cc2[C@H]13)OCO4 [homoharringtonine] (10 µM)	23% (active)
CCCCCCCCCCCCCCCCOP(=O)([O-])OCC[N+](C)(C)C [miltefosine] (0.833333 µM)	94.5%
CNC1CCCN(c2c(F)cc3c(=O)c(C(=O)O)cn(C4CC4)c3c2OC)C1 (stereo not given) [balofloxacin] (10 µM)	104%
O=C(O)C1(C(=O)O)CCC1.[NH2-].[NH2-].[Pt+2] [carboplatin] (10 µM)	102%
CCOCc1cc(OC)c(-c2ccc(C[C@H](NC(=O)c3c(F)cccc3F)C(=O)O)cc2)c(OC)c1 [firategrast] (10 µM)	105%
O=P(O)(O)CN(CCN(CP(=O)(O)O)CP(=O)(O)O)CP(=O)(O)O (10 µM)	104%
CCCCCCOC(=O)NC(=N)c1ccc(NCc2nc3cc(C(=O)N(CCC(=O)OCC)c4ccccn4)ccc3n2C)cc1 [dabigatran-etexilate] (10 µM)	98.5%
C[C@@H](N)[C@H]1CC[C@H](C(=O)Nc2ccncc2)CC1 (10 µM)	106%
CCOCOC[C@H](C[C@H](C)C(=O)NO)NC(=O)c1ccc(Oc2ccccc2)cc1 (10 µM)	98.5%
CN(C)CCC(c1ccc(Br)cc1)c1ccccn1 (stereo not given) [brompheniramine] (10 µM)	106%
COc1ccc(-c2cc(=O)c3c(O)cc(O[C@@H]4O[C@H](CO[C@@H]5O[C@@H](C)[C@H](O)[C@@H](O)[C@H]5O)[C@@H](O)[C@H](O)[C@H]4O)cc3o2)cc1O [diosmin] (10 µM)	106%
